From PubChem BioAssay
This is a sample that favours compounds with a hit; in the whole collection about 4.6% have one here.
D1 PAM – Potentiators of Human D1 Dopamine Receptor: qHTS; D(1A) dopamine receptor (Homo sapiens), P21728; HEK293 TREx D1 cells, calcium flux, dopamine EC20 potentiation; potentiation, % at 10 µM; 360,000 tested, 0.036% active; AID 504651, 2011; in the data active = potentiation above about 30%; note: 0% is about no effect
Target sequence (P21728 whole entry, looked up): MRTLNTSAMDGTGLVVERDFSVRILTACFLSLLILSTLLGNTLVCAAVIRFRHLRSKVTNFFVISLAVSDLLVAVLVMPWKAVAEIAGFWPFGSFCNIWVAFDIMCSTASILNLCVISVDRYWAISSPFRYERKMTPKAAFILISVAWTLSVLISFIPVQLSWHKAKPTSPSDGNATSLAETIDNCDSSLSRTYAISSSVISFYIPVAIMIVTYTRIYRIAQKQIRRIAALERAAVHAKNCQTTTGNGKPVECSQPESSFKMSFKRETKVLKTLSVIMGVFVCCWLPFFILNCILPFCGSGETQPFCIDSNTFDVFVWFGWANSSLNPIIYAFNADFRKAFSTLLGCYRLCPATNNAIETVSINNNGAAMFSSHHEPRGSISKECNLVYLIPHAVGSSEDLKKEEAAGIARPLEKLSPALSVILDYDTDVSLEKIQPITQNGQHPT
D1 antag – Antagonist of Human D 1 Dopamine Receptor: qHTS; activity change, negative = inhibition, % at 10 µM; AID 504652, 2011; D(1A) dopamine receptor (Homo sapiens), P21728; 360,000 tested, 3.2% active; HEK293 TREx D1 cells, calcium flux, dopamine EC80; stronger effect = lower value; in the data active = activity change below about -30%; note: % is set by controls: 0 for no effect and ±100 for the full control effect
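After overnight tetracycline induction at 30 C, force-coupled D1 HEK293 cells took up a no-wash calcium dye at room temperature. Compounds were added and monitored 180 s, and the response to EC80 dopamine was then recorded.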
TRHR enhancer – qHTS for Small Molecule Agonists and Allosteric Enhancers of Human TRH Receptor: Primary Screen for Enhancers; Thyrotropin-releasing hormone receptor (Homo sapiens), P34981; TRHR cells, fluo-8 calcium fluorescence, EC20 TRH enhancement; enhancement, % at 2 µM; 360,000 tested, 0.66% active; AID 493056, 2011; in the data active = enhancement above about 30%; note: 0% is about no effect
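TRHR-expressing cells loaded with fluo-8 calcium dye were read kinetically (ex 480/em 530) during compound addition, then stimulated with an EC20 of TRH (10 nM final). Enhancement of the Gq-mediated intracellular calcium response was scored.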
TRHR agonist – qHTS for Small Molecule Agonists and Allosteric Enhancers of Human TRH Receptor: Primary Screen for Agonists. 360,000 tested, 0.18% active. activation, % at 2 µM. TRHR cells, calcium flux fluo-8, FDSS agonist mode. Thyrotropin-releasing hormone receptor (Homo sapiens), P34981. AID 493084, 2011; note: 0% is about no effect
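TRHR-expressing cells loaded with fluo-8 calcium dye; 23 nL library compound pin-transferred, kinetic FDSS fluorescence (Ex 480/Em 530) recorded about 180 s for agonist-induced calcium release, before a 10 nM TRH EC20 addition for potentiator mode.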
D1 agonist – Allosteric Agonists of the Human D1 Dopamine Receptor: qHTS; activation, % at 2 µM; 360,000 tested, 1% active; HEK293 T-REx D1 cells, calcium flux, agonist mode; note: 0% is about no effect
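Agonism was scored from calcium flux recorded over 180 s (1 read/s) after pintool compound addition, following a 10-cycle baseline. Cells were inducible force-coupled HEK293 TREx D1, plated overnight at 30 C and loaded with no-wash calcium dye.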
Numbers without * were called inactive; . = no result given; ! = repeats disagree. Cut-off read from the data, not from the text of the source, unless noted: active = activation above about 30%; inactive = the rest.

SMILES	D1 PAM	D1 antag	TRHR enhancer	TRHR agonist	D1 agonist
Cc1ccc(NC(=O)CSc2n[nH]c(-c3cccnc3)n2)c(Br)c1	.	-32.5*	4.4	-1.4	6.8
CCOc1ccc(NC(=O)NC(C)c2c(-n3cccc3)sc3c2CCN(CC)C3)cc1 (stereo not drawn)	1.6	-7.1	31.3*	9.8	43.0*
COc1ccc(NC(=O)CSc2nnnn2-c2ccc(F)cc2)cc1	-0.5	0.2	0.0	-0.2	1.2
COc1ccc(C)cc1NC(=O)CSc1nc(=O)[nH]c2c1CCCC2	-1.6	.	4.3	-0.2	30.7*
Cc1ccc(OCC(=O)Nc2ccc3nc(SCC(=O)N4CCCC4)sc3c2)cc1C	-0.8	-6.8	-2.0	0.2	4.1
CCC(=O)N1CCc2cc(S(=O)(=O)N3CCN(c4ccccc4F)CC3)ccc21	-5.0	-0.7	-0.5	0.7	0.5
O=C(CSc1nnc(COc2ccc(Cl)cc2)o1)N1CCCCC1	-6.3	-31.5*	7.6	-0.2	16.2
CC(=O)c1ccc(NC(=O)CN2C(=O)c3cccnc3Sc3ccccc32)cc1	-2.2	-7.1	-6.3	-0.4	3.8
COc1ccc(CCNC(=O)CCCn2c(=O)c3ccccc3n(CC(=O)Nc3c(C)cc(C)cc3C)c2=O)cc1OC	0.0	1.5	-2.0	-1.5	-0.5
CC1=C(C(=O)Nc2ccc(Cl)cc2)C(CC(C)C)n2nc(SCc3ccccc3C)nc2N1 (stereo not drawn)	-1.6	-3.4	0.6	1.4	1.9
OC(CNCCc1ccccc1)COc1ccc(OCC(O)CNCCc2ccccc2)cc1 (stereo not drawn)	-0.7	-2.7	9.2	3.7	33.6*
Cc1nnc2n(-c3ccccc3)c(=O)c3c4c(sc3n12)COC(C)(C)C4	-3.4	-7.3	25.2	-0.5	2.7
CN(C)CCNC(=O)C(=O)NCC(c1cccnc1)N1CCN(c2ccccc2)CC1 (stereo not drawn)	-3.8	-32.8*	7.9	0.2	5.2
COc1ccc(C(=O)Nc2nc3n(n2)C(c2ccc(F)cc2)C=C(c2ccc(Cl)cc2)N3)cc1 (stereo not drawn)	-3.0	5.8	2.4	-0.6	8.3
CCN(CC)S(=O)(=O)c1ccc(NC(=S)NC(=O)CC(C)C)cc1	-1.9	-32.9*	11.3	-0.1	0.1
CCOC(=O)COc1ccc(C)cc1C(=O)c1ccn2nc(-c3ccc(C)cc3)cc2n1	-5.1	-12.5	2.5	-1.0	-0.8
O=C(COc1ccccc1F)Nc1ccccc1C(=O)OCc1cc(=O)n2nc(C3CC3)sc2n1	-0.2	-11.6	-3.4	-0.1	0.2
O=c1ccc2c(-c3ccccc3)c3ccc(O)cc3oc-2c1	8.2	-3.8	4.6	-0.2	-0.2
Cc1c(NC(=O)c2cc3c(s2)-c2ccccc2OC3)cccc1[N+](=O)[O-]	-8.0	-39.7*	13.1	0.9	2.8
O=C(Nc1c(Cl)cccc1Cl)c1cc(-c2cccc(O)c2)on1	-0.5	-50.2*	3.1	-0.8	47.4*
O=C(CC1Sc2ccccc2NC1=O)c1ccc(Br)cc1 (stereo not drawn)	-5.3	-55.8*	2.6	0.3	0.5
O=[N+]([O-])c1ccc(N2CCN(C(=S)Nc3ccc(F)cc3)CC2)cc1	-4.8	-34.3*	5.4	1.1	8.5
O=C(c1ccoc1)N1CCCC(N2CCN(c3ccc(F)cc3)CC2)C1 (stereo not drawn)	-5.0	-6.3	-1.3	0.3	0.2
COC(=O)CNC(=O)CCc1nnc(C2(c3ccc(Cl)cc3)CCC2)o1	-4.7	12.3	2.6	-1.3	0.0
COC(=O)c1ccc(NC(=O)Nc2ccc(F)cc2)cc1	-9.9	-36.3*	19.1	2.1	23.7
SMILES	D1 PAM	D1 antag	TRHR enhancer	TRHR agonist	D1 agonist
COc1ccc(C(=O)C2CCN(C(=O)c3ccc(F)cc3)CC2)cc1	-3.8	-26.9	-4.0	0.2	8.4
CCOC(=O)C1CCN(C(=O)CCNS(=O)(=O)c2ccc(C)cc2)CC1	-4.2	-20.7	4.7	-2.9	0.5
Cc1ccc2c(CN3CCN(C(=O)c4ccc(F)cc4)CC3)cc(=O)oc2c1	0.2	0.5	-6.2	-0.5	-0.6
CN(CC(=O)Nc1ccccc1Cl)C(=O)CCSc1ccc(F)cc1	-4.7	5.3	-0.4	-0.3	20.0
CCOC(=O)C1CCN(C(=O)c2ccc3c(c2)sc2nc(-c4ccccc4)cn23)CC1	0.2	-4.8	-3.5	-0.2	1.0
CC(=O)N1CCOc2ccc(S(=O)(=O)NCc3ccccc3Cl)cc21	-4.2	-32.1*	0.0	-0.3	0.8
CCn1c2ccccc2c2nnc(SCC(=O)Nc3ccccc3OC)nc21	-0.7	-32.9*	-4.6	0.1	4.6
CCCNC(=O)c1ccc2c(=O)c(O)c(-c3ccsc3)[nH]c2c1	-5.0	-19.4	3.1	4.3	9.4
COc1cc2ccccc2cc1C(=O)Nc1ccc2oc(-c3ccc(F)cc3Cl)nc2c1	0.8	3.5	4.4	0.5	-1.8
COC(=O)c1ccc(S(=O)(=O)NC(C)(C)C)n1C	1.4	-36.8*	-4.6	-0.4	1.8
CCc1ccc(NC(=O)C(C)n2nnc3sc(-c4ccccc4)cc3c2=O)cc1 (stereo not drawn)	4.5	-7.3	4.3	0.8	-0.2
CC(C)Cc1nnc(NC(=O)CCC(=O)N2CCN(c3ccc([N+](=O)[O-])cc3)CC2)s1	-6.1	0.5	-1.1	-0.4	-0.3
CCOc1ccc(NC(=O)c2ccc(Br)o2)c([N+](=O)[O-])c1	-2.5	-44.9*	-2.4	0.4	-0.3
COc1ccc(C2=C(C(C)=O)Sc3nnc(-c4ccc(Cl)cc4)n3N2C(C)=O)cc1OC	6.5	.	4.9	0.2	0.0
CC(C)CCNC(=O)CCCn1c(=O)c2cccn2c2ccccc21	-4.2	-37.4*	11.6	-0.5	7.4
Cc1ccc(CNC(=O)CSc2nc3ccsc3c(=O)n2-c2ccc(C(=O)O)cc2)cc1	-4.0	-15.8	-2.6	0.0	0.7
O=C(CSc1ccccc1C(=O)N1CCN(c2ccccc2)CC1)N1CCCC1	-9.5	-43.9*	2.6	-0.4	0.3
Oc1ccccc1C(=S)N1CCN(c2cccc(Cl)c2)CC1	-4.0	-39.2*	-0.6	-0.5	2.1
Cc1ccc(CNC(=O)c2ccc(CSCc3ccccc3C)o2)cc1	-2.5	-12.6	-1.2	2.0	26.1
CCCOc1ccc(C2=NC(c3ccc(F)cc3)=Nc3ccc(OC)cc3N2)cc1	1.4	-8.0	0.6	-1.8	5.6
